# Assay results: PubChem BioAssay AID1159580 (chemical genetic matrix, 2015)
# “And” between values parts separate entries of the source, which are not always exact repeats. Equal entries are not always repeated. The whole screen tested about 5,500 compounds, of which about 2,000 (36%) were called active. About 18% were inconclusive and are not listed. No stated cut-off is given here; in the data, active means normalized growth mostly below about 0.91 (no sharp cut-off); inconclusive means no clear call, values can overlap the other calls; inactive means mostly above about 0.92. The list shows a part of the results. Some compounds were tested as several samples or in several runs, with calls that do not always agree.
# Test: chemical genetic growth profiling, strain panel (AID 1159580);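 further: tested at 20 µM; growth read once vehicle control cultures reached saturation at 30 °C; 1 = growth at the plate median or of vehicle wells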
# Details: growth OD
smiles,measurement,setting,value
O=c1cc(-c2ccccc2)oc2cc(O)cc(O)c12,normalized growth,"S. cerevisiae deletion strains, locus YJR075W, strain HOC1, stronger effect = lower value",0.924 (inactive)
same,normalized growth,"S. cerevisiae deletion strains, locus YKL009W, strain mrt4, stronger effect = lower value",0.667 (active)
same,normalized growth,"S. cerevisiae deletion strains, locus YKL068W, stronger effect = lower value",0.943 (inactive)
same,normalized growth,"S. cerevisiae deletion strains, locus YKL085W, strain MDH1 (second series), stronger effect = lower value",0.888 (active)
same,normalized growth,"S. cerevisiae deletion strains, locus YKL085W, strain MDH1, stronger effect = lower value",0.888 (active)
same,normalized growth,"S. cerevisiae deletion strains, locus YKL160W, strain elf1, stronger effect = lower value",0.908 (inactive) and 0.809 (active)
same,normalized growth,"S. cerevisiae deletion strains, locus YKL190W, strain CNB1, stronger effect = lower value",0.941 (inactive)
same,normalized growth,"S. cerevisiae deletion strains, locus YKR001C, strain vps1, stronger effect = lower value",0.813 (active)
same,normalized growth,"S. cerevisiae deletion strains, locus YKR026C, strain gcn3, stronger effect = lower value",0.94 (inactive) and 0.912 (active)
same,normalized growth,"S. cerevisiae deletion strains, locus YKR091W, strain srl3, stronger effect = lower value",0.943 (inactive) and 0.912 (active)
same,normalized growth,"S. cerevisiae deletion strains, locus YLL001W, strain dnm1, stronger effect = lower value",0.94 (inactive) and 0.905 (inactive)
same,normalized growth,"S. cerevisiae deletion strains, locus YLL026W, stronger effect = lower value",0.936 (inactive) and 0.919 (active)
same,normalized growth,"S. cerevisiae deletion strains, locus YLL041C, strain sdh2, stronger effect = lower value",0.946 (inactive) and 0.915 (active)
same,normalized growth,"S. cerevisiae deletion strains, locus YLR027C, strain aat2, stronger effect = lower value",0.943 (inactive) and 0.867 (active)
same,normalized growth,"S. cerevisiae deletion strains, locus YLR039C, strain RIC1, stronger effect = lower value",0.715 (inactive)
same,normalized growth,"S. cerevisiae deletion strains, locus YLR058C, strain SHM2, stronger effect = lower value",0.965 (inactive)
same,normalized growth,"S. cerevisiae deletion strains, locus YLR102C, strain apc9, stronger effect = lower value",0.947 (inactive)
same,normalized growth,"S. cerevisiae deletion strains, locus YLR113W, strain HOG1, stronger effect = lower value",0.831 (active)
same,normalized growth,"S. cerevisiae deletion strains, locus YLR221C, strain rsa3, stronger effect = lower value",0.944 (inactive) and 0.828 (active)
same,normalized growth,"S. cerevisiae deletion strains, locus YLR258W, strain gsy2, stronger effect = lower value",0.924 (inactive) and 0.838 (active)
same,normalized growth,"S. cerevisiae deletion strains, locus YLR262C, strain YPT6 (second series), stronger effect = lower value",0.677 (active) and 0.514 (active)
same,normalized growth,"S. cerevisiae deletion strains, locus YLR262C, strain YPT6, stronger effect = lower value",0.684 (inactive)
same,normalized growth,"S. cerevisiae deletion strains, locus YLR268W, strain sec22, stronger effect = lower value",0.837 (active)
same,normalized growth,"S. cerevisiae deletion strains, locus YLR320W, strain mms22, stronger effect = lower value",0.837 (active) and 0.73 (active)
same,normalized growth,"S. cerevisiae deletion strains, locus YLR330W, strain CHS5, stronger effect = lower value",0.972 (inactive)
same,normalized growth,"S. cerevisiae deletion strains, locus YLR342W, strain FKS1 (second series), stronger effect = lower value",0.862 (inactive)
same,normalized growth,"S. cerevisiae deletion strains, locus YLR342W, strain FKS1, stronger effect = lower value",0.946 (inactive) and 0.903 (active)
same,normalized growth,"S. cerevisiae deletion strains, locus YLR357W, strain rsc2, stronger effect = lower value",0.882 (inactive) and 0.838 (active)
same,normalized growth,"S. cerevisiae deletion strains, locus YLR370C, strain arc18, stronger effect = lower value",0.958 (inactive) and 0.933 (inactive)
same,normalized growth,"S. cerevisiae deletion strains, locus YLR371W, strain rom2, stronger effect = lower value",0.951 (inactive)
same,normalized growth,"S. cerevisiae deletion strains, locus YLR384C, strain iki3, stronger effect = lower value",0.938 (inactive) and 0.931 (inactive)
same,normalized growth,"S. cerevisiae deletion strains, locus YLR418C, strain cdc73, stronger effect = lower value",0.761 (active)
same,normalized growth,"S. cerevisiae deletion strains, locus YML016C, strain PPZ1, stronger effect = lower value",0.985 (inactive)
same,normalized growth,"S. cerevisiae deletion strains, locus YML032C, strain rad52, stronger effect = lower value",0.87 (active)
same,normalized growth,"S. cerevisiae deletion strains, locus YML120C, strain ndi1, stronger effect = lower value",0.944 (inactive) and 0.942 (inactive)
same,normalized growth,"S. cerevisiae deletion strains, locus YML124C, strain tub3, stronger effect = lower value",0.952 (inactive)
same,normalized growth,"S. cerevisiae deletion strains, locus YMR058W, strain fet3, stronger effect = lower value",0.893 (active) and 0.653 (active)
same,normalized growth,"S. cerevisiae deletion strains, locus YMR078C, strain ctf18, stronger effect = lower value",0.928 (inactive)
same,normalized growth,"S. cerevisiae deletion strains, locus YMR125W, strain sto1, stronger effect = lower value",0.929 (inactive) and 0.907 (inactive)
same,normalized growth,"S. cerevisiae deletion strains, locus YMR129W, stronger effect = lower value",0.94 (inactive)
same,normalized growth,"S. cerevisiae deletion strains, locus YMR205C, strain PFK2, stronger effect = lower value",0.87 (active) and 0.693 (active)
same,normalized growth,"S. cerevisiae deletion strains, locus YMR223W, strain ubp8, stronger effect = lower value",0.906 (inactive)
same,normalized growth,"S. cerevisiae deletion strains, locus YMR231W, strain pep5, stronger effect = lower value",0.934 (inactive) and 0.871 (active)
same,normalized growth,"S. cerevisiae deletion strains, locus YMR263W, strain SAP30, stronger effect = lower value",0.927 (inactive)
same,normalized growth,"S. cerevisiae deletion strains, locus YMR307W, strain GAS1, stronger effect = lower value",0.551 (active)
same,normalized growth,"S. cerevisiae deletion strains, locus YNL067W, strain RPL9B, stronger effect = lower value",0.898 (inactive)
same,normalized growth,"S. cerevisiae deletion strains, locus YNL071W, strain lat1, stronger effect = lower value",0.891 (active) and 0.727 (active)
same,normalized growth,"S. cerevisiae deletion strains, locus YNL128W, strain TEP1, stronger effect = lower value",0.972 (inactive)
same,normalized growth,"S. cerevisiae deletion strains, locus YNL153C, strain GIM3, stronger effect = lower value",0.931 (inactive)
same,normalized growth,"S. cerevisiae deletion strains, locus YNL183C, strain NPR1, stronger effect = lower value",0.894 (inactive)
same,normalized growth,"S. cerevisiae deletion strains, locus YNL209W, strain ssb2, stronger effect = lower value",0.954 (inactive) and 0.871 (active)
same,normalized growth,"S. cerevisiae deletion strains, locus YNL233W, strain BNI4, stronger effect = lower value",0.869 (active)
same,normalized growth,"S. cerevisiae deletion strains, locus YNL248C, strain rpa49, stronger effect = lower value",0.97 (inactive) and 0.818 (active)
same,normalized growth,"S. cerevisiae deletion strains, locus YNL250W, strain rad50, stronger effect = lower value",0.925 (inactive)
same,normalized growth,"S. cerevisiae deletion strains, locus YNL271C, strain bni1, stronger effect = lower value",0.904 (active)
same,normalized growth,"S. cerevisiae deletion strains, locus YNL298W, strain CLA4, stronger effect = lower value",0.893 (active)
same,normalized growth,"S. cerevisiae deletion strains, locus YNL307C, strain MCK1, stronger effect = lower value",0.834 (active)
same,normalized growth,"S. cerevisiae deletion strains, locus YNL322C, strain KRE1 (second series), stronger effect = lower value",0.97 (inactive) and 0.877 (active)
same,normalized growth,"S. cerevisiae deletion strains, locus YNL322C, strain KRE1, stronger effect = lower value",0.978 (inactive)
same,normalized growth,"S. cerevisiae deletion strains, locus YNR049C, strain mso1, stronger effect = lower value",0.966 (inactive) and 0.944 (inactive)
same,normalized growth,"S. cerevisiae deletion strains, locus YNR052C, strain pop2, stronger effect = lower value",0.944 (inactive)
same,normalized growth,"S. cerevisiae deletion strains, locus YOL006C, strain TOP1, stronger effect = lower value",0.686 (inactive)
same,normalized growth,"S. cerevisiae deletion strains, locus YOL012C, strain htz1",0.62 (inactive)
same,normalized growth,"S. cerevisiae deletion strains, locus YOL147C, strain pex11, stronger effect = lower value",0.929 (active)
same,normalized growth,"S. cerevisiae deletion strains, locus YOR001W, strain rrp6, stronger effect = lower value",0.941 (inactive) and 0.903 (inactive)
same,normalized growth,"S. cerevisiae deletion strains, locus YOR061W, strain CKA2, stronger effect = lower value",0.98 (inactive)
same,normalized growth,"S. cerevisiae deletion strains, locus YOR069W, strain VPS5, stronger effect = lower value",0.988 (inactive)
same,normalized growth,"S. cerevisiae deletion strains, locus YOR070C, strain gyp1, stronger effect = lower value",0.957 (inactive) and 0.875 (active)
same,normalized growth,"S. cerevisiae deletion strains, locus YOR080W, strain dia2, stronger effect = lower value",0.97 (inactive) and 0.934 (inactive)
same,normalized growth,"S. cerevisiae deletion strains, locus YOR083W, strain WHI5, stronger effect = lower value",0.912 (inactive) and 0.807 (active)
same,normalized growth,"S. cerevisiae deletion strains, locus YOR106W, strain vam3, stronger effect = lower value",0.915 (inactive) and 0.802 (active)
same,normalized growth,"S. cerevisiae deletion strains, locus YOR136W, strain idh2, stronger effect = lower value",0.968 (inactive)
same,normalized growth,"S. cerevisiae deletion strains, locus YOR144C, strain elg1, stronger effect = lower value",0.932 (active)
same,normalized growth,"S. cerevisiae deletion strains, locus YOR184W, strain ser1, stronger effect = lower value",0.761 (active)
same,normalized growth,"S. cerevisiae deletion strains, locus YOR231W, strain MKK1, stronger effect = lower value",0.905 (inactive)
same,normalized growth,"S. cerevisiae deletion strains, locus YOR265W, strain rbl2, stronger effect = lower value",0.947 (inactive) and 1.01 (inactive)
same,normalized growth,"S. cerevisiae deletion strains, locus YOR270C, strain vph1, stronger effect = lower value",0.746 (active) and 0.518 (active)
same,normalized growth,"S. cerevisiae deletion strains, locus YOR290C, strain snf2, stronger effect = lower value",0.901 (inactive) and 0.85 (active)
same,normalized growth,"S. cerevisiae deletion strains, locus YOR316C, strain cot1, stronger effect = lower value",0.945 (inactive)
same,normalized growth,"S. cerevisiae deletion strains, locus YPL051W, strain arl3, stronger effect = lower value",0.905 (active) and 0.701 (active)
same,normalized growth,"S. cerevisiae deletion strains, locus YPL055C, strain LGE1, stronger effect = lower value",0.91 (inactive)
same,normalized growth,"S. cerevisiae deletion strains, locus YPL078C, strain atp4, stronger effect = lower value",0.926 (inactive) and 0.776 (active)
same,normalized growth,"S. cerevisiae deletion strains, locus YPL106C, strain sse1, stronger effect = lower value",0.911 (inactive) and 0.879 (inactive)
same,normalized growth,"S. cerevisiae deletion strains, locus YPL240C, strain hsp82, stronger effect = lower value",0.962 (inactive) and 0.886 (active)
same,normalized growth,"S. cerevisiae deletion strains, locus YPL241C, strain CIN2, stronger effect = lower value",0.985 (inactive)
same,normalized growth,"S. cerevisiae deletion strains, locus YPL256C, strain CLN2, stronger effect = lower value",0.891 (inactive)
same,normalized growth,"S. cerevisiae deletion strains, locus YPR119W, strain clb2, stronger effect = lower value",0.937 (inactive)
same,normalized growth,"S. cerevisiae deletion strains, locus YPR141C, strain kar3, stronger effect = lower value",0.942 (inactive)
same,normalized growth,"S. cerevisiae deletion strains, locus YPR163C, strain tif3, stronger effect = lower value",0.883 (active)
same,normalized growth,"S. cerevisiae deletion strains, locus YPR167C, strain met16, stronger effect = lower value",0.947 (inactive)
same,normalized growth,"S. cerevisiae deletion strains, strain wtn01, stronger effect = lower value",0.912 (inactive)
same,normalized growth,"S. cerevisiae strains, strain wild type, stronger effect = lower value",0.956 (inactive)
